Experimental findings from PubChem BioAssay (NCATS) are described below.

SMILES strings stand for the structures.

The assay can be described thus: Cell Proliferation Assay against the HBL1 Cell Line (AID 651646).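 Further: cells exposed to compound for 48 h before reading.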 The conditions noted are these: HBL1 DLBCL cells; at 46.1 µM (top of the series) unless noted. The text has this:
One class of targeted therapeutics showing early clinical success in killing of ABC DLBCL lines are small molecule inhibitors of the Bruton tyrosine kinase (BTK) 11.
Prior to any combination assays, using an NCATS developed oncology compound library called the Mechanism of Interrogation Plate (MIPE), two well studied ABC DLBCL lines (TMD8 and HBL1) were screened using a cell viability assay (CellTiterGlo) and a 12-point titration series for each single agent. These initial experiments offered insight into the concentration range that offered the best coverage of activity and non-activity to assure relevant data is generated. In addition to the viability signature associated with this library, we examined the apoptotic response of each agent versus the TMD8 line as judged by caspase 3/7 activation. Activity was assayed at both 8 and 16 hour time-points to gain an appreciation of which agents induced an apoptotic response in a reasonable timeframe from a therapeutic exposure perspective. MIPE was also assayed for single agent viability in a human mesenchymal stem cell (hMSC) line as a surrogate of each library member's potential therapeutic index.
A total of 500 log growing HBL1 cells are seeded per well in 5 uL of a RPMI with glutamine (or Glutamax), without phenol red plus 5% FBS and 1X Pen/Strep into 1536 -solid white high base tissue culture treated Greiner One Bio Plates (789173-F) using a multidrop combi dispenser and a small sterile cassette. Compounds and controls totaling 23nL per well (negative control DMSO and positive control 9.2 uM Bortezomib-final) are immediately added to the plates using a 1536 head pin tool from Kalypsys. The plates are then covered with stainless steel gasket lids from Kalypsys and incubated for 48 hours at 37C under 95% relative humidity with 5% CO2. After 48 hours, the plates are removed and allowed to reach room temperature before 3 uL of Cell Titer Glo reagent (Promega) is added using an Aurora Flying Reagent Dispenser Bioraptor. The plates are then spun at 1000 rpms to remove bubbles and incubated for 15 minutes at room temperature before read on a ViewLux using a luminescent filter with a 10 second exposure. The relative luciferase units are used to calculated percent activity using DMSO as 100% and Bortezomib as 0%.
`COc1cc2c(cc1OC)CN(CCc1ccc(NC(=O)c3cccc4c(=O)c5cccc(OC)c5[nH]c34)cc1)CC2`: the viability, percent of control is 0.316%.

Consider `CC(C)C[C@H](NC(=O)[C@@H](O)[C@H](N)Cc1ccccc1)C(=O)O`, for which the viability, percent of control was 106%.

In the case of `Nc1nc2ccc(OC(F)(F)F)cc2s1`, the viability, percent of control stood at 50.6%. For the molecule `NC(=O)c1ccc(-c2nc(-c3ccc4c(c3)OCCO4)c(-c3ccccn3)[nH]2)cc1`, the viability, percent of control amounted to 105%.

With `CCOc1ccc(Cc2cc([C@@H]3O[C@H](CO)[C@@H](O)[C@H](O)[C@@H]3O)ccc2Cl)cc1`, the viability, percent of control is 94.2%. With `COc1cc2nccc(Oc3ccc(NC(=O)NC4CC4)c(Cl)c3)c2cc1C(N)=O`, the viability, percent of control came to 83.1%. On to `O=C(c1cc(Cc2n[nH]c(=O)c3ccccc23)ccc1F)N1CCN(C(=O)C2CC2)CC1`, for which the viability, percent of control turned out to be 64.8%. Regarding `CCCS(=O)(=O)Nc1ccc(F)c(C(=O)c2c[nH]c3ncc(Cl)cc23)c1F`, the viability, percent of control amounted to 70.6%. In the case of `Nc1nccc(-c2ccc3noc(-c4ccc(Cl)cc4)c3c2)n1`, the viability, percent of control was 109%. Take `Cc1cccc(-c2nn(C(=S)Nc3ccccc3)cc2-c2ccnc3ccccc23)n1`: the viability, percent of control came to 94.2%. For `CC1(C)CNc2cc(NC(=O)c3cccnc3NCc3ccncc3)ccc21`, the viability, percent of control was 86%. `Cc1cc(-c2nnc3n2CCCCC3)c(C)n1-c1ccc(F)cc1`: the viability, percent of control turned out to be 4.79%. For `O=S(=O)(N=Cc1c(O)ccc2ccccc12)c1cccs1`, the viability, percent of control worked out at 72.6%. Take `NC(=O)C1CCCc2c1[nH]c1ccc(Cl)cc21` (stereo not given): the viability, percent of control was 73.1%. With `CNCc1ccc(-c2[nH]c3cc(F)cc4c3c2CCNC4=O)cc1` the figure was 73.9%; with `CCc1cc(Nc2nccc(-c3c(-c4ccc(OC)c(C(=O)Nc5c(F)cccc5F)c4)nc4ccccn34)n2)c(OC)cc1N1CCC(N2CCN(S(C)(=O)=O)CC2)CC1`, 87.3%; with `CC1(C)Cc2c(-c3ccccc3)c(-c3ccc(Cl)cc3)c(CC(=O)O)n2C1`, 35.6%. Consider `COc1ccc(-c2c(-c3ccc(O)cc3O)n[nH]c2C)cc1`, for which the viability, percent of control was 72.3%. Take `C[C@@H]1C[C@H]2[C@@H]3CCC4=CC(=O)C=C[C@]4(C)C3(F)[C@@H](O)C[C@]2(C)[C@@]1(O)C(=O)CO` (stereo not given in full): the viability, percent of control amounted to 28.2%. In the case of `COc1nc(-c2ccc3c(c2)OCO3)n(-c2ccc(NC(=O)CSc3ccccc3)cc2)n1`, the viability, percent of control worked out at 68.5%. With `Cc1ccc2c(c1)C(=O)[C@@]1(O)CCN(c3ccccc3)C1=N2` the figure was 74.4%.

On to `CC(C)c1onc(-c2c(Cl)cccc2Cl)c1COc1ccc(/C=C/c2cccc(C(=O)O)c2)c(Cl)c1`, for which the viability, percent of control was found to be 75.2%.

On to `CCCS(=O)(=O)Nc1ccc(F)c(C(=O)c2c[nH]c3ncc(-c4ccc(Cl)cc4)cc23)c1F`, for which the viability, percent of control came out at 4.32%. With `Fc1ccc(Cl)cc1-c1nc(Nc2ccncc2)c2nccnc2n1`, the viability, percent of control was determined as 93.2%.

Consider `NC(=O)c1ccc(-c2nc(-c3ccc4c(c3)OCO4)c(-c3ccccn3)[nH]2)cc1`, for which the viability, percent of control came to 121%. For the molecule `O=C(O)[C@@H](c1ccc(OCc2ccc3ccccc3n2)cc1)C1CCCC1`, the viability, percent of control stood at 92.8%. With `CC(C)(Sc1ccc(CCN(CCCCC2CCCCC2)C(=O)NC2CCCCC2)cc1)C(=O)O` the figure was 13.8%. Then `OC(CN1CCC(Cc2ccc(F)cc2)CC1)c1ccc(Cl)cc1` (stereo not given), with 66.4%; and `O=C(Nc1cccnc1)N1CCC(Cc2cccc(Oc3ccc(C(F)(F)F)cn3)c2)CC1`, with 46.1%.

On to `COc1ccccc1[C@H](c1cccc2ccccc12)[C@@](C)(C#N)C(=O)N1CCC(c2cccc(C(F)(F)F)c2)CC1`, for which the viability, percent of control is 95.2%. On to `CCC(C)n1ncn(-c2ccc(N3CCN(c4ccc(OC[C@H]5CO[C@](Cn6cncn6)(c6ccc(Cl)cc6Cl)O5)cc4)CC3)cc2)c1=O` (stereo not given in full), for which the viability, percent of control was 77%. Take `Nc1ncnc2nc(-c3ccc(N4CCOCC4)nc3)cc(-c3cccc(Br)c3)c12`: the viability, percent of control was found to be 66.5%. On to `Cc1cnc(Nc2ccc(OCCN3CCCC3)cc2)nc1Nc1cccc(S(=O)(=O)NC(C)(C)C)c1`, for which the viability, percent of control was found to be 65.3%. On to `COc1c(Cl)cc2c([nH]c3cnccc32)c1NC(=O)c1cccnc1C`, for which the viability, percent of control worked out at 62.3%. Consider `CCC(C)N(C)C(=O)c1cc2ccccc2c(-c2ccccc2Cl)n1` (stereo not given), for which the viability, percent of control is 90%.

With `COc1ccc(CC2=NN3C([C@@H](CCc4ccccc4)[C@@H](C)O)=NC(C)C3C(=O)N2)cc1OC` (stereo not given in full), the viability, percent of control was found to be 73.7%. `COc1ccc(CCN2CCN(CCCc3ccccc3)CC2)cc1OC`: the viability, percent of control is 85.9%. As to `Cc1cc2c(C(C)C)c(O)c(O)c(C=O)c2c(O)c1-c1c(C)cc2c(C(C)C)c(O)c(O)c(C=O)c2c1O`, the viability, percent of control was 6.38%. With `COc1ccc(C2=N[C@H](c3ccc(Cl)cc3)[C@H](c3ccc(Cl)cc3)N2C(=O)N2CCNC(=O)C2)c(OC(C)C)c1`, the viability, percent of control was determined as 66.4%. With `Nc1nc2[nH]cc(CCc3ccc(C(=O)N[C@@H](CCC(=O)O)C(=O)O)cc3)c2c(=O)[nH]1` the figure was 74.6%.
